Rows were chosen to be rich in hits. Some 6.2% of all compounds tested hit in one or more screens of this group.
KB-3-1 tox: qHTS assay for MDR1-selective chemotherapeutics: Primary screen using the parental adenocarcinoma cell KB-3-1; Potency, µM (series often up to 46.1 µM), usual class: cytotoxic; KB-3-1 viability, CellTiter-Glo ATP luminescence, 72 h; hit rate 1.4% among 400,000; AID 1347075, 2019; also: % is scaled to controls: 0 for no effect and ±100 for the full control effect; nearly all actives have a fitted effect of over 60% in size
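Cytotoxicity measured as CellTiter-Glo luminescence after 72 h at 37 C. Compound titrations were pinned onto drug-naive KB-3-1 parental adenocarcinoma cells grown in DMEM with 10% FBS, and normalized data fitted to concentration-response curves.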
ATXN2 expr inh: Primary qHTS for Inhibitors of ATXN expression | AID 1745845, 2022 | HEK-293 ATXN2-luciferase reporter, luminescence, 24 h | Potency, µM (titrated, usually from 57 µM), inactives show at the highest dose activity change, negative = inhibition, usual class: inhibitors | hit rate 0.72% among 360,000; also: % is scaled to controls: 0 for no effect and ±100 for the full control effect; nearly all actives have a fitted effect of over 55% in size
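qHTS (up to 57 uM final) was run with 24 h compound exposure of reporter cells at 37 °C. Each well was multiplexed: SteadyGlo luminescence measured ATXN2-luciferase expression after a fluorogenic Gly-Phe-AFC viability readout (25 uM final).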
KB-V1 MDR tox: qHTS assay for MDR1-selective chemotherapeutics: Primary screen using the drug-selected MDR subline cells KB-V1; KB-V1 MDR cells viability, CellTiter-Glo, 72 h; AID 1347076, 2019; Potency, µM (series often up to 46.1 µM), most hits filed as cytotoxic; hit rate 3.4% among 400,000; also: % is scaled to controls: 0 for no effect and ±100 for the full control effect; nearly all actives have a fitted effect of over 60% in size
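Luminescent ATP read-out (CellTiter-Glo, 10 min) measures survival of drug-selected KB-V1 MDR cells after 72 h, 37 degrees C compound exposure. Medium: phenol-red-free DMEM, 10% FBS. Values from fitted concentration-response curves.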
HT1080 IDH1KD tx: qHTS for induction of synthetic lethality in tumor cells producing 2HG: qHTS for the HT-1080-IDH1KD cell line; AID 686971, 2013; hit rate 2% among 360,000; HT-1080 IDH1 knockdown viability, ATP luminescence, 48 h; Potency, µM (top dose mostly 46.1 µM), inactives show top-dose activity, negative = toxicity, hits mostly cytotoxic;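 also: 0% = DMSO wells and -100% = cell-free medium wells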
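CellTiter-Glo luminescence after 48 h compound exposure at 37 degrees C of IDH1-knockdown HT-1080 cells in 5% FBS RPMI. %Activity scaled between DMSO wells and cell-free media wells, with curves fitted and assigned curve classes.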
HT1080NT lethal: qHTS for induction of synthetic lethality in tumor cells producing 2HG: qHTS for the HT-1080-NT fibrosarcoma cell line; HT-1080-NT fibrosarcoma viability, CellTiter-Glo ATP luminescence, 48 h; hit rate 1.6% among 360,000; AID 686970, 2013; Potency, µM (titrated, usually from 46.1 µM), for the others: at the top dose activity, negative = less viability, hits mostly cytotoxic;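 also: NT is the 2HG producing partner of a matched IDH1 knockdown line; 0% = DMSO-treated cells and -100% = media-only wells without cells; nearly all actives have a fitted effect of over 55% in size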
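HT-1080-NT; 750 cells/well; 5% FBS RPMI; 48 h compound, 37 degrees C; CellTiter-Glo luminescence; curve fitting and curve-class assignment.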
ATXN viability: Viability Counterscreen for Primary qHTS for Inhibitors of ATXN expression | S2 cells (HEK-293 line with an ATXN2-luciferase reporter) viability, CellTiter-Fluor protease fluorescence, 24 h | Potency, µM (titrated, usually from 56.7 µM), hits mostly cytotoxic | hit rate 0.49% among 400,000; also: nearly all actives have a fitted effect of over 40% in size
Starred values were filed as active, the others as inactive; i = inactive; ? = inconclusive; . = no result shown; [ ] = remark or other dose. Calls follow the shape of the dose curve; as a rule, active = well fitted curve in the direction sought with a large enough effect; inconclusive = small, poorly fitted or top-dose-only effect, or another doubt; inactive = no such curve, though single readings can be large; an effect the other way counts as inactive or inconclusive. Potency is read from the fitted curve at half-maximal effect.

SMILES	KB-3-1 tox	ATXN2 expr inh	KB-V1 MDR tox	HT1080 IDH1KD tx	HT1080NT lethal	ATXN viability
Cc1nn(-c2ccccc2)c(OC(=O)c2ccc(Br)cc2)c1S(=O)(=O)c1ccccc1	i	4%	i	.	.	i
COc1ccccc1N(Cc1ccccc1)S(=O)(=O)c1cccc(C(=O)O)c1	i	-10%	i	3%	-2%	i
O=C(N/N=C/c1ccc([N+](=O)[O-])s1)c1cccc(Br)c1	i	-34%	?	21µM*	12µM*	?
Cc1cccc(N2CCN(C(=O)COc3ccc4ccc(=O)oc4c3)CC2)c1C	i	.	i	3%	-22%	?
C=C(CN(C)C)C(=O)c1cc(C)ccc1C	?	11µM*	?	4.6µM*	?	11µM*
CCOC(=O)c1ccc(NS(=O)(=O)c2cc(Br)cc3c2N(C(C)=O)C(C)C3)cc1 (stereo not given)	?	-28%	i	.	.	i
O=C(O)CCC(=O)Nc1sc2c(c1C(=O)Nc1ccccc1)CCCCC2	?	26%	i	?	21µM*	i
CCOc1ccc(OCc2ccc(C(=O)N3N=C(C(F)F)CC3(O)C(F)F)o2)cc1 (stereo not given)	i	6%	16µM*	?	?	i
OC(CN1CCCCC1)Cn1c2ccc(Cl)cc2c2cc(Cl)ccc21 (stereo not given)	?	?	?	?	21µM*	?
Cc1cccc(OCCCCn2c(C3CC(=O)N(c4ccc(C)cc4C)C3)nc3ccccc32)c1 (stereo not given)	i	?	?	.	.	?
CC(=O)NC1=C(NC2CCS(=O)(=O)C2)C(=O)c2ccccc2C1=O (stereo not given)	?	-27%	i	-9%	-10%	?
C[C@@]12C=CC(=O)C=C1CC[C@H]1[C@H]3CC[C@](O)(C(=O)CO)[C@]3(C)CC(=O)[C@@H]12	.	.	.	.	.	i
Cc1nc(-[n+]2nc(-c3ccncc3)nn2-c2ccccc2)sc1C	?	?	?	10µM*	26µM*	14µM*
COc1cc(-c2cccc(Cl)c2)cc2c1OCCN(C(=O)CCn1ccc(C)n1)C2	.	.	.	.	.	i
Cc1nc2ccccn2c1-c1csc(Nc2cccc(C(=O)O)c2)n1	i	-12%	i	-12%	-17%	i
O=C1/C(=C/c2ccc(O)c([N+](=O)[O-])c2)SC(=S)N1Cc1ccccc1	?	-21%	?	-19%	23µM*	?
Cc1nc2c(OCc3ccc(Cl)cc3)cccn2c1N(C)C(=O)CCC1CCCC1	?	5%	?	18%	14%	i
Cc1ccc(NNC(=O)c2ccno2)c(C)c1	i	?	i	7.3µM*	5.8µM*	i
CC(C)NCC(=O)NC12CC3CC(CC(C3)C1)C2	i	3%	21µM*	6%	2%	i
Cn1cnc([N+](=O)[O-])c1S(=O)(=O)c1ccc(Cl)cc1	i	?	i	6.5µM*	9.2µM*	?
COc1ccc(-c2n(CC(=O)OC3CC(C)CCC3C(C)C)c3ccccc3[n+]2C)cc1 (stereo not given)	?	7.5µM*	?	5.8µM*	6.5µM*	?
CCOC(=O)c1c(C)[nH]c(C(=O)CSc2nnc(-c3cccs3)n2Cc2ccccc2)c1C	i	?	2.3µM*	?	-25%	?
CC(C)(C)c1ccc(C(=O)NCC(c2cccnc2)N2CCc3ccccc3C2)cc1 (stereo not given)	i	.	i	.	.	.
COC(=O)c1ccccc1NC(=O)c1ccc2c(c1)CCN2S(C)(=O)=O	i	-1%	i	.	.	i
NCCO	.	6%[116 µM]	.	.	.	i
SMILES	KB-3-1 tox	ATXN2 expr inh	KB-V1 MDR tox	HT1080 IDH1KD tx	HT1080NT lethal	ATXN viability
O=C1c2cccc3c(Cl)ccc(c23)C(=O)N1O	i	7%	i	-16%	7.9µM*	i
N#C/C(=C\c1c[nH]c2ccc(Br)cc12)c1ccccn1	i	12%	i	?	26µM*	i
Cc1ccc2c(c1)CN(CCNC(=O)c1cccc(Cn3cccn3)c1)CC(C)O2 (stereo not given)	.	.	.	.	.	i
CCNC(=O)CCCC=CC[C@@H]1[C@H](C=CC(O)CCc2ccccc2)[C@@H](O)C[C@@H]1O (stereo not given in full)	.	-3%	.	.	.	.
Cc1cccn2c(=O)c(/C=C(\C#N)C(=O)NC3CCS(=O)(=O)C3)c(Oc3ccccc3Cl)nc12 (stereo not given)	i	-8%	i	?	?	i
COc1cccc(-c2nc(N3CCC(C)CC3)c3ccccc3n2)c1O	i	-19%	16µM*	?	?	i
CCOc1ccccc1NC(=O)Cn1c(=O)n(-c2ccccc2)c(=O)c2c1c1cc(C)ccc1n2C	i	0%	i	.	.	i
CCc1cccc2[nH]c3cc([N+](=O)[O-])ccc3c12	?	-28%	13µM*	-22%	-11%	i
CC(C)(C)NCCOCCOc1ccccc1-c1ccccc1	i	-12%	23µM*	-2%	0%	i
CCOc1ccccc1NC(=O)Cn1c(=O)oc2cc(S(=O)(=O)NCc3ccccc3)ccc21	i	.	i	.	.	.
COc1ccc(/C=C/c2ccc3ccccc3n2)cc1OC	?	.	i	.	.	.
COc1ccc2nc(N3CCCC3)c(C#N)cc2c1	i	1%	13µM*	7%	18%	.
Cc1cc2c3c(c1)C(C)(c1ccccc1)CC(C)(C)N3C(=O)C21C(C#N)=C(N)OC2=C1C(=O)CC(C)(C)C2 (stereo not given)	?	?	21µM*	18µM*	-1%[9.24 µM]	?
c1ccc2c(c1)OCC(c1csc3ncnc(N4CCCC4)c13)O2 (stereo not given)	?	-5%	13µM*	-18%	-22%	i
COc1ccc(NC(=O)c2cccc(S(=O)(=O)N3CCOCC3)c2)cc1	i	16%	?	-8%	-7%	i
CC1=C(C(=O)Nc2cccnc2)C(c2ccc(C)cc2)n2nc(SCc3ccccc3F)nc2N1 (stereo not given)	i	-10%	i	.	.	i
Cc1cc(Cl)ccc1NC(=O)C1CCN(S(=O)(=O)c2ccc3[nH]c(=O)ccc3c2)CC1	i	8%	i	.	.	i
